According to PubChem BioAssay (NCATS):
Inconclusive results are not listed. A call without a number means that no potency is given here. Calls of active or inactive are those of the source. The call rests on the fitted dose curve; in most records, active means well fitted inhibition curve with a large enough effect; inconclusive means small, poorly fitted or top-dose-only effect; inactive means no such curve, though single readings can be large or run the other way.

What follows are compounds tested against Retinal dehydrogenase 2 (Homo sapiens) (UniProt O94788) (assay: qHTS for Inhibitors of the Aldehyde Dehydrogenase Family (ALDH1A2) Confirmation screens (AID 2061314; further: nearly all actives have a fitted effect of over 65% in size)). Details: ALDH1A2 enzyme inhibition qHTS confirmation; series mostly up to 45.9 µM.
Potency means the concentration at half of the fitted maximal effect.

SMILES | Potency
CC(=O)c1c(C)n(-c2ccc(Cl)cc2)c2ccc(OC(=O)COc3ccccc3)cc12 | inactive
COc1ccc(Cl)cc1C(=O)NCc1nnc2cc(-c3nc(C)no3)ccn12 | inactive
CCOC(=O)c1c(C)n(-c2ccccc2)c2ccc(OC(=O)c3ccccc3)cc12 | inactive
COc1ccc(-n2c(C)c(C(C)=O)c3cc(OC(=O)c4ccc(C)cc4)ccc32)cc1 | inactive
Cn1sc(=O)n(Cc2ccccc2)c1=O | 8.96 µM (active)
Cc1ccc(-c2ccccc2C=O)c(C)c1 | inactive
Cc1ccc(C(=O)NCC(c2ccc3c(c2)OCO3)N2CCN(c3ccc(F)cc3)CC2)cc1 (configuration not stated) | inactive
CN(C)c1ccc(-c2csc(N3CCC(C(N)=O)CC3)n2)cc1 | 14.2 µM (active)
CC(=O)N1CCN(c2ccc(NCc3ccc(Br)o3)cc2)CC1 | 12.7 µM (active)
Cc1ccc(-c2cccc(C=O)c2)c(C)c1 | inactive
O=C(CCC1CCCN(S(=O)(=O)c2ccccc2F)C1)NCCCN1CCOCC1 (configuration not stated) | inactive
CC(=O)N1CCN(c2ccc(NCc3ccco3)cc2)CC1 | 14.2 µM (active)
Cc1cccc(C(=O)NCc2nnc3cc(-c4nc(C)no4)ccn23)c1 | inactive
O=C(NCC(=O)N1CCN(Cc2ccccc2)CC1)c1cccc(-c2ccsc2)c1 | inactive
CC(=O)c1c(C)n(-c2ccc(C)cc2)c2ccc(OC(=O)COc3ccccc3)cc12 | inactive
COc1ccc(-n2c(C)c(C(C)=O)c3cc(OC(=O)COc4ccccc4)ccc32)cc1 | inactive
COc1ccc2c(c1)c(C(=O)CN(C)C)c(C)n2C | inactive
COc1ccc(-c2nc3ccccc3c(=O)n2Cc2ccccc2)cc1CNc1ccc(NC(C)=O)cc1 | 11.3 µM (active)
Oc1cc2c(cc1CN1CCN(c3ncccn3)CC1)OCO2 | 2.01 µM (active)
Cc1cc(C)cc(-c2ccccc2C=O)c1 | inactive
COc1cccc(-c2cccc(C(=O)N3CCN(C(=O)c4ccc(C)cc4)CC3)c2)c1 | inactive
CC(=O)c1c(C)n(-c2cccc(C)c2)c2ccc(OC(=O)COc3ccccc3)cc12 | inactive
CCN(CC)CC(=O)c1c(C)n(C)c2ccc(OC)cc12 | inactive
O=C(Cc1ccc(F)cc1)Nc1cccc(-c2nc3cccnc3s2)c1 | inactive
COc1ccc(-c2nc(CCNC(=O)c3c(F)cccc3Cl)cs2)cc1 | inactive
O=C(Nc1ncc(Cc2ccc(C(F)(F)F)cc2)s1)c1ccc(-c2ccccc2[N+](=O)[O-])o1 | 25.2 µM (active)
CC(=O)c1c(C)n(-c2cccc(Cl)c2)c2ccc(OC(=O)c3ccccc3)cc12 | inactive
